# Screens: PubChem, Fisher Drug Discovery Resource Center
# Shown are actives, neighbours in structure and some others; about 0.28% of the full set was active somewhere.
# hcGAS lum – blocks human cGAS activity; Q8N884; recombinant h-cGAS, ATP depletion, Kinase-Glo luminescence; inhibition, % at 12.5 µM; 290,000 tested, 0.081% active; AID 1259398;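 also: 0% = vehicle reaction and 100% = reaction without DNA for no activity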
# mcGAS lum – inhibitors of mouse cGAS; AID 1259399; 160,000 tested, 0.15% active; inhibition, % at 12.5 µM; recombinant cGAS, Kinase-Glo ATP depletion luminescence; Q8C6L5;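 also: 0% = negative control wells and 100% = reference inhibitor with no enzyme activity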
# NPYLR7 ag – mosquito NPYLR7 agonism | 270,000 tested, 0.15% active | HEK293T NPYLR7/Galpha15, GCaMP6s calcium fluorescence | AID 1259423 | activation, % at 10 µM; in the data active = activation above about 40%;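 also: 0% = vehicle and 100% = reference agonist at the receptor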
# * marks the source's active call; other numbers are inactive results; . = no result shown; + = active, no number. Rule as the data show it, unless noted: active = inhibition above about 40%; inactive = the rest.
SMILES,hcGAS lum,mcGAS lum,NPYLR7 ag
CC(C)(C)c1cc2nc(C(=O)N3CCc4ccccc4C3)cc(-c3ccccc3F)n2n1,1,1,-13
NS(=O)(=O)c1ccc(CCN2C(=O)c3cccc4cccc(c34)C2=O)cc1,1,-2,-4
Cc1cccc(CC(=O)Oc2coc(CSc3nc(C)cc(C)n3)cc2=O)c1,2,26,-15
Cc1[nH]c(/C=C2\C(=O)Nc3ccccc32)c(C)c1CCC(=O)O,-1,.,74*
CC(C)NC(=O)C(C)N1CCc2onc(-c3ccc(C(F)(F)F)cc3)c2C1 (stereo not drawn),5,1,135*
COc1cccc(C2CN(C(=O)CC(C)(C)C)CC2C(=O)NCc2ccccn2)c1OC (stereo not drawn),+,.,5
CCOc1ccc(C2=NC(=Cc3cc(OC)c4c(c3)OCCO4)C(=O)O2)cc1OCC,-6,.,2
CCN(CC)C(=O)C1CCCN(C(=O)Cn2nnnc2CN2CCCCCC2)C1 (stereo not drawn),-3,.,6
O=c1[nH]n(-c2ccccc2)c2c(c1=O)CC/C2=C\c1ccccc1,-8,.,4
Cc1cc(=O)[nH]c2n[nH]c(=S)n12,28,.,-4
COCCN(Cc1ccccc1OS(C)(=O)=O)C(=O)c1cccc(F)c1,-8,-8,-3
CCN(CC)CCNC(=O)c1c(C)[nH]c(/C=C2/C(=O)Nc3ccc(F)cc32)c1C,10,.,60*
O=[N+]([O-])c1cc2c(c(CSc3nnc(-c4ccco4)o3)c1)OCOC2,-6,-7,1
CC(SCC1CCCO1)C(=O)O (stereo not drawn),2,.,29
COc1cc(C=NN2C(=O)CSC2=S)cc(Br)c1O,-10,-2,20
O=C(C1CCCN(c2nc3nonc3nc2N2CCCCCC2)C1)N1CCOCC1 (stereo not drawn),6,.,7
Cc1ccc2c(c1)CCCN2CC(=O)N(CCC(N)=O)c1ccccc1,3,3,100*
Cc1ccc(-c2nc3nc(N)n(C)c(=O)c3[nH]c2=O)cc1,-6,-8,136*
O=C(Nc1nnc(COc2ccc(Cl)cc2)s1)c1ccccc1,-5,-5,-2
CSc1nc(NC(C)C)c2cnn(CCNC(=O)c3ccc4c(c3)OCO4)c2n1,-5,-5,.
O=C(O)c1c[nH]c2c(ccc3ccccc32)c1=O,15,42*,5
COc1cc(/C=C2\SC(=S)N(C(CC(=O)O)C(=O)O)C2=O)ccc1O (stereo not drawn),-6,4,68*
CC1C(=O)N(c2cccc(F)c2)CCN1C(=O)C1CC1 (stereo not drawn),2,-1,44*
Cc1cc(O)c(CN2CCN(C)CC2)c2c1C(=O)/C(=C/c1cccs1)O2,-2,-6,49*
C=CCN1C(=O)C(=Cc2ccncc2)SC1=S,-5,.,-3
SMILES,hcGAS lum,mcGAS lum,NPYLR7 ag
COc1cc(C)c(CN2CCN(Cc3nc4cc(Cl)ccc4c(=O)[nH]3)CC2)cc1OC,0,.,5
CC(=O)Nc1sc2c(c1-c1nc3ccccc3s1)CCN(C(C)=O)C2,7,.,3
Cc1ccc(C)c(NC(=O)CC(=O)NCCc2c[nH]c3ccccc23)c1,-4,-9,1
CC(=O)N1CCc2c(sc(NC(=O)C3=COCCO3)c2-c2nc3ccccc3s2)C1,-4,.,3
O=S(=O)(NNc1c(F)c(F)c(F)c(F)c1F)c1ccccc1,-6,.,2
CC(=O)NC1CCN(c2cc(C)c3cc4c(cc3n2)CCC4)CC1,-6,.,7
Cn1cc(S(=O)(=O)Nc2ccc(F)cn2)nc1Cl,-4,.,-5
O=C(O)CSc1ccc2c3c(cccc13)C(=O)c1ccccc1-2,76*,66*,94*
O=c1c(C=NC2CC2)c(-c2ccccc2)[nH]n1-c1nc2ccccc2s1,60*,3,3
COc1cc(-c2ccccc2)c2ccccc2n1,-8,.,0
N#C/C(=C\c1ccc(N2CCCCC2)s1)c1cccc(Cl)c1,-2,.,28
CCCn1c(C2CC(=O)N(c3ccc(C)c(C)c3)C2)nc2ccccc21 (stereo not drawn),-7,-2,1
Cc1oc(-c2cccc(NC(=O)CC(C)C)c2)nc1CNC(=O)Cc1cc(F)cc(F)c1,-7,-8,56*
CCOC(=O)CN1C(=O)SC(=Cc2ccc(Br)o2)C1=O,-8,-5,-2
COc1ccccc1N=c1oc2ccc3ccccc3c2cc1-c1nc2ccccc2[nH]1,-1,.,-3
O=c1c2ccccc2nc(-c2ccc(Cl)c(F)c2)n1C1CCCCC1,-1,2,4
Cc1ccc(S(=O)(=O)Nc2cc(Cl)ccc2F)cc1C,8,-2,3
O=C1C(Cl)=CC(=NS(=O)(=O)c2ccccc2)C(Cl)=C1Cl,59*,59*,-7
COCc1c(C)cc(C)c(/C=N\O)c1C,-5,.,12
CC1=NN(C(=O)c2ccc(OCc3ccc(C)cc3)cc2)C(O)(C(F)(F)F)C1 (stereo not drawn),-10,.,3
COCCCN(Cc1ccc(C(C)(C)C)cc1)Cc1cccn1Cc1cccc(C)c1,-10,-5,41*
